Compounds with a hit are over-represented: about 7.5% of the library has one in this group of screens.
B2AR arrestin – beta2AR (human) beta-arrestin recruitment activity; AID 492947; beta-arrestin recruitment to beta2AR, cell-based reporter; actives 0.02% (n = 330,000); P07550; Potency, µM (titrated, usually from 46.1 µM), without a hit: top-dose activation, usual class: activators;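 further: potency means the concentration at half of the fitted maximal effect; 0% = DMSO controls and full agonism = EC100 isoproterenol or metaproterenol; nearly all actives have a fitted effect of over 65% in size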
Target sequence (P07550 whole entry, looked up): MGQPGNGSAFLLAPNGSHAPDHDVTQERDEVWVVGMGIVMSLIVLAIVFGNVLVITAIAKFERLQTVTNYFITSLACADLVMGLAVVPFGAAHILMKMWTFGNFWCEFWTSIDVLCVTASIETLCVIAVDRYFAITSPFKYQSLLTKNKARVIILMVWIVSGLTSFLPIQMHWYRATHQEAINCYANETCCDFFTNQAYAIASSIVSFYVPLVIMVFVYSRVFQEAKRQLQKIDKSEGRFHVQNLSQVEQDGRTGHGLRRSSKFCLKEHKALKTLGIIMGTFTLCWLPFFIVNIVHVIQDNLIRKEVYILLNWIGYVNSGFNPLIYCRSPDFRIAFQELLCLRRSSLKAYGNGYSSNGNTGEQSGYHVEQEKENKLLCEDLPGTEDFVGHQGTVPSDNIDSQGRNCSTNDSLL
VP16 counter – Gal4-VP16 reporter inhibition counter-screen; AID 2546; Potency, µM (highest dose often 53.6 µM), for inactives: at the highest dose activity, negative = inhibition, actives largely listed as inhibitors; actives 3.5% (n = 310,000); Drosophila S2 Gal4-VP16 UAS-luciferase, luminescence, 20 h;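 further: Gal4-VP16 expression switched on by copper sulfate through the metallothionein promoter; potency means the concentration at half of the fitted maximal effect; nearly all actives have a fitted effect of over 50% in size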
ELG1 DNA repair – blocks ELG1-dependent DNA repair in HEK293T cells. HEK293T ELG1-luciferase reporter, luminescence, 16 h; DNA damage induced by 5-fluorouridine. Potency, µM (doses to about 46.1 µM), inactives show at the top dose activity change, negative = inhibition, actives largely listed as inhibitors. actives 2.3% (n = 330,000); further: potency means the concentration at half of the fitted maximal effect; nearly all actives have a fitted effect of over 55% in size
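HEK293T cells expressing luciferase-tagged ELG1 (2,000/well) received 5-Fluorouridine plus compound or DMSO for 16 hr at 37 °C. Luciferase was read by ONE-Glo luminescence after 30 min at room temperature.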
RORg inh – ROR gamma (mouse) transcription inhibition | P51450 | AID 2551 | Drosophila S2 Gal4-RORgamma UAS-luciferase reporter, 20 h | actives 5.4% (n = 310,000) | Potency, µM (doses to about 53.6 µM), for the others: top-dose activity change, negative = inhibition, most hits filed as inhibitors; further: potency means the concentration at half of the fitted maximal effect; nearly all actives have a fitted effect of over 60% in size
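Luminescence from a UAS-regulated Photinus luciferase reporter in stably transfected Drosophila Schneider cells is measured; decreased signal marks ROR gamma inhibition. Fusion expression is induced by 700 uM copper sulfate for 20 hr.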
TSHR antagonist – human thyrotropin receptor antagonism. P16473. TSHR-expressing cells, TSH-stimulated cAMP HTRF, 2 h; hits give low values. activity change, negative = inhibition, % at 11.5 µM. actives 0.2% (n = 330,000). AID 504810;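 active means activity change below a set negative limit, meaning inhibition stronger than a set level, cut at about -70% in these data; inconclusive means activity change between two set negative limits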
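Read-out is FRET at 665 nm (cryptate excitation 337 nm) from a cryptate-tagged anti-cAMP antibody, competed by cell cAMP against cAMP-d2. Compounds are tested on freshly harvested TSHR cells challenged with 4nM TSH (EC80) for 2 hours at 37 deg C.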
* = called active by the depositor; ? = inconclusive; . = not tested or not shown; [ ] = remark or other dose. Unless noted, the call rests on the fitted dose curve; in most records, active means well fitted curve in the direction sought with a large enough effect; inconclusive means small, poorly fitted or top-dose-only effect, or another doubt; inactive means no such curve, though single readings can be large; an effect the other way counts as inactive or inconclusive. Unless noted, on the % scale 0 is the no-effect control and ±100 the full control effect.

SMILES | B2AR arrestin | VP16 counter | ELG1 DNA repair | RORg inh | TSHR antagonist
COc1cc(OC)c(NC(=S)NCc2ccccc2)cc1Cl | 0% | ? | -1% | 11µM* | 6
Cn1c(=O)c2c(nc(Cl)n2CCOc2ccccc2)n(C)c1=O | 0% | ? | 9.2µM* | ? | -14
COc1ccc2c(c1)CCC1C2CC[C@@]2(C)C1CC[C@@H]2NCCCCCCN1C(=O)C=CC1=O (some centres undefined) | . | . | . | . | -10
COc1ccccc1N1CCN(CCCCNS(=O)(=O)c2cccc3c(N(C)C)cccc23)CC1 | . | . | . | . | -8
CCc1ccc2c(c1)c(N=NC1=NC(=O)CS1)c(O)n2CC | 0% | ? | -5% | 11µM* | 5
CCOC(=O)C1=C(C)N(C)C(=S)NC1c1ccc(Cl)cc1 (centres undefined) | 0% | 3.5µM* | ? | ? | -7
CCOc1ccc(-c2csc(/C(C#N)=C\c3ccc(O)c([N+](=O)[O-])c3)n2)cc1 | -2% | ? | 13µM* | -63% | -83*
CC(=O)Oc1c(C)cc(Cl)cc1C(=O)Nc1ccc([N+](=O)[O-])cc1Cl | 0% | 1µM* | ? | 1µM* | -82*
NCCCC(N)CC(=O)NC1CNC(=O)C(C2CC(O)N=C(N)N2)NC(=O)/C(=C/NC(N)=O)NC(=O)C(CO)NC(=O)C(CO)NC1=O (centres undefined) | . | 2% | . | 5%[10 µM] | .
CN(C)c1ccc(C(=S)N2CCCCC2)cc1Br | 0% | -8% | -15% | 10µM* | 5
CCOC(=O)CNC(=O)O[C@@H]1C(=O)c2cc(Br)ccc2O[C@H]1c1ccc2c(c1)OCO2 | . | -19% | . | -7% | .
O=C(c1ccccc1)c1ccc2nc(N3CCN(C(=O)c4ccco4)CC3)c3nncn3c2c1 | -1% | -7% | 21µM* | 3% | 5
C[C@H]1CN([C@@H](C)CO)C(=O)c2cccc(NC(=O)Nc3ccc(C(F)(F)F)cc3)c2O[C@@H]1CN(C)C(=O)Nc1ccc(F)cc1 | 0% | . | ? | . | -16
COc1cc(C/C=C/c2ccccc2)c(OC)cc1O | . | -14% | . | ? | .
CN(C)C1C(=O)C(C(N)=O)C(=O)C2(O)C(=O)C3C(=O)c4c(O)ccc(Cl)c4C(O)C3CC12 (centres undefined) | . | -8% | . | -11% | .
C#C[C@@]1(O)CC[C@@H]2[C@@H]3CCC4=C(CCC(=O)C4)[C@H]3CC[C@]21C | . | 1%[17 µM] | . | 19%[2.98 µM] | .
O=[N+]([O-])c1cccc(C2=N[C@@H](Cc3ccccc3)CO2)c1 | . | 9% | . | 18% | .
Cc1nc(-c2ccccn2)nc(SCC(=O)c2ccccc2)c1Cl | 2% | 11µM* | ? | 4µM* | 3
CC1=CC(=O)C2C(C)(C)CCC[C@@]2(C)[C@@]1(O)CCc1ccoc1 (some centres undefined) | . | -8% | . | 24% | .
CCc1ccc(CN(C)Cc2nc(Cc3ccc(OC)c(OC)c3)no2)nc1 | 0% | -5% | -7% | 10µM* | 7
COc1ccc(OC)c(-c2csc(NC(=O)C3=COCCO3)n2)c1 | 0% | . | 1% | . | -19
CC1(C)CC(=O)C2=C(C1)N(c1ccc(F)cc1)C(=O)NC2(C(F)(F)F)C(F)(F)F | 0% | -7% | -3% | 11µM* | -6
CC(=O)c1ccc(NC(=O)c2ccc([N+](=O)[O-])o2)cc1 | 3% | 13µM* | -4% | 6.3µM* | -10
COc1ccc2cc(C#N)c(=O)oc2c1 | . | -6% | . | 7% | .
C=CCCC/C=C(/C)C(OCc1ccc(OC)cc1)C(CC/C=C(\C)C(N)=O)OC (centres undefined) | . | -11%[10 µM] | . | -9%[10 µM] | .
SMILES | B2AR arrestin | VP16 counter | ELG1 DNA repair | RORg inh | TSHR antagonist
Cc1noc(C)c1C(=O)N1CCC2(CCCN(C(=O)Nc3ccccc3)C2)CC1 | . | 0% | . | 21% | .
Cc1c(C(=O)Nc2ccncc2)oc2ccccc12 | 1% | -3% | ? | 18% | -15
CCOC(=O)c1cccc(NC(=O)Nc2ccc(OCC)cc2)c1 | 1% | -22% | ? | -42% | -7
COc1ccc(C(=O)COC(=O)Cc2n[nH]c(=O)c3ccccc23)c(OC)c1 | 0% | . | -2% | . | .
COc1ccc(OC)c(/C=C2\S/C(=N/NC(=O)c3ccc4ccccc4c3)NC2=O)c1 | 0% | ? | -3% | 1.4µM* | -19
CCN(CC(=O)NC(=O)NC1CCCCC1)Cc1nc2ccccc2c(=O)[nH]1 | 0% | 0.56µM* | -12% | 0.56µM* | 3
CCc1cc(-c2n[nH]c(=S)n2-c2ccccc2C)cs1 | 0% | 5.6µM* | 1% | 4µM* | -6
CCCCCCCCCCCCCCNCCO | . | 0% | . | 13% | .
Cc1ccc(/C=N/n2c(COc3ccccc3)n[nH]c2=S)s1 | 0% | -2% | -1% | -6% | ?
O=c1c(-c2ccc(F)cc2)nc2cnc(N3CCNCC3)nc2n1-c1ccccc1 | . | -13% | . | -40% | .
COC(=O)c1c(NC(=S)NC(=O)c2ccco2)sc2c1CCCC2 | 4% | ? | ? | 2.5µM* | 4
C=CC[C@@H](Cc1ccc(F)cc1)C(=O)OC[C@@H]1CCCN1C(=O)[C@@H](CC=C)CC(=O)N[C@H](CO)Cc1ccccc1 | -1% | . | 21µM* | . | -10
CC(=O)N1CCN(c2ccccc2NC(=O)c2cc3ccccc3o2)CC1 | 3% | 12% | 15µM* | ? | 24
Cc1ccc(C(=O)COC(=O)c2ccc3c(c2)C(=O)N(c2cccc4ncccc24)C3=O)cc1C | 0% | 16µM* | 0% | ? | 38
COc1ccc(-c2nnc3n2N=C(c2ccc(OC)c(OC)c2)CS3)cc1 | . | 4% | . | -34% | .
COC(=O)[C@@H]1Cc2c([nH]c3ccccc23)C(C)N1C(=O)c1ccccc1 (some centres undefined) | 0% | 4% | 12µM* | 14% | -4
COc1ccc(-c2cc3nc(-c4ccccc4)cc(N4CCCC(O)C4)n3n2)cc1 (centres undefined) | -1% | -24% | 16µM* | 4% | -1
Cc1ccccc1/C=N/NC(=O)c1ccc(-n2cnnn2)cc1 | 0% | . | -9% | . | -5
Cc1ccc(N2CN(Cc3cccnc3)CNC2=S)cc1 | -1% | -12% | 9% | -11% | 7
COc1ccc(N2CCN(C(=O)c3ccccc3)CC2)c([N+](=O)[O-])c1 | 0% | -9% | -7% | 63% | -5
CC(=O)c1cccc(NC(=S)NC(=O)c2ccccc2Cl)c1 | 0% | -86% | 24% | 13µM* | -12
Oc1cccc(/C=N/NC(=S)NCCN2CCOCC2)c1O | 0% | ? | ? | 7.1µM* | -5
O=C(/C=C/c1ccc(O)cc1)c1cccs1 | . | -3% | . | 14µM* | .

Screening data deposited in PubChem BioAssay by National Center for Advancing Translational Sciences (NCATS).
